# Source: PubChem
# CRFBP-R2 block: blocks CRF-induced signaling of the CRF-BP/CRF-R2 complex | HEK293 CRF-R2/CRF-BP, CRF-induced calcium fluorescence | inhibition, % at 11.8 µM | hit rate 0.59% among 350,000 | AID 588475;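 active = inhibition of the ligand-induced calcium signal above about 50% at the single tested concentration, limit read from the data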
# TLR4-MyD88 BLA: inhibitors of human TLR4-MyD88 binding | HeLa CL3-4 TLR4/MyD88 BLA complementation, FRET ratio | AID 861 | inhibition, % at 8.4 µM | hit rate 0.18% among 200,000; in the data active = inhibition above about 25%;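 also: 0% = vehicle and 100% = reference inhibitor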
# ABHD5-PLIN5 inh: blocks binding of human ABHD5 to perilipin-5. AID 602281. Q00G26+Q8WTS1. inhibition, % at 4 µM. hit rate 0.78% among 360,000. Split G. princeps luciferase complementation, luminescence, 4 h;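 active = inhibition above the mean inhibition across every tested compound plus 3 SD, cut at about 22% in these data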;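 also: 0% = DMSO only wells and the 100% control is not disclosed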
# NOD2-RIPK2 inh: inhibitors of human NOD2-RIPK2 interaction. O43353. CHO BLA complementation NOD2-RIPK2, CCF4 ratio. inhibition, % at 4.98 µM. hit rate 0.38% among 360,000; in the data active = inhibition above about 21%;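 also: 0% = vehicle only and 100% = reference blocker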
# TLR9-MyD88 block: TLR9-MyD88 interaction inhibition. CHO BLA complementation TLR9-MyD88, CCF4 FRET ratio. inhibition, % at 4.98 µM. hit rate 0.21% among 340,000;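 active = inhibition above the mean over all tested compounds plus 3 SD, cut at about 21% in these data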;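 also: 0% = DMSO only wells and 100% = clavulanate BLA inhibitor control wells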
# HTR2A ag: activates the mouse 5-HT2A serotonin receptor | P35363 | CHO-K1 mHTR2A beta-arrestin complementation, luminescence; percent of 30 µM serotonin response | activation, % at 7.6 µM | hit rate 0.66% among 360,000;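 active = activation above a run cutoff, the mean activation of all tested compounds plus 3 SD, cut at about 14% in these data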;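 also: 0% = plate median of compound wells and 100% = 30 µM serotonin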
# MOR ag counter: activates human mu opioid receptor in HTR2A counterscreen; shares compounds with HTR2A ag; U2OS OPRM1 beta-arrestin PathHunter, luminescence; DMSO 0%, DAMGO 9.3 µM 100%; AID 624380; hit rate 5.3% among 2,300; activation, % at 9.3 µM;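 active = mean activation above the mean of DMSO-only wells plus 3 SD, cut at about 0.5% in these data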
# Target sequence (P35372 whole entry, looked up): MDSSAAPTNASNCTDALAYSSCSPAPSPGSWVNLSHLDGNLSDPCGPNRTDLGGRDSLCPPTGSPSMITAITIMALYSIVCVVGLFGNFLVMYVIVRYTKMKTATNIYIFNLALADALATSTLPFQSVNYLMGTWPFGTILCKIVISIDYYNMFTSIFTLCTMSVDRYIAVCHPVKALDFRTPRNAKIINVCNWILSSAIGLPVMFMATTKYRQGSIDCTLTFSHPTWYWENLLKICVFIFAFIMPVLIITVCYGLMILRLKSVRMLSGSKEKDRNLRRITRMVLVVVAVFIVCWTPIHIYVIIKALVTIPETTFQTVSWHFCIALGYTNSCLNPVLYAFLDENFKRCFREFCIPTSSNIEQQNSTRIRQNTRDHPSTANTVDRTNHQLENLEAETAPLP
# HTR2A ag conf: confirmation of mouse HTR2A serotonin receptor agonists. shares compounds with HTR2A ag. CHO-K1 PathHunter beta-arrestin recruitment, luminescence; DMSO 0%, 30 µM serotonin 100%. activation, % at 7.6 µM. hit rate 19% among 2,300. AID 624381;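 active = mean activation across triplicates above the hit threshold derived in the original primary screen, cut at about 15% in these data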
# Starred values were filed as active, the others as inactive; · = no result shown. Sampled rows, rich in hits. Any-hit rate of the full collection: about 2.4%.
SMILES,CRFBP-R2 block,TLR4-MyD88 BLA,ABHD5-PLIN5 inh,NOD2-RIPK2 inh,TLR9-MyD88 block,HTR2A ag,MOR ag counter,HTR2A ag conf
CC(=O)c1c(C)[nH]c(C(=O)Nc2ccccn2)c1C,5.2,·,-5.7,-8.1,-6.4,15.3*,-0.5,-0.6
Cc1nnsc1C(=O)N1CCCC1(C)C(=O)O (stereo not given),·,·,6.0,-6.0,·,26.8*,-0.6,1.1
OC(COc1ccc2cc(Br)ccc2c1)CN1CCN(c2ccccn2)CC1 (stereo not given),1.6,5.0,8.1,-6.9,-0.4,24.2*,-0.2,107.8*
COc1ccccc1CNC(=O)COC(=O)Cc1ccc(Br)cc1,15.9,·,-4.1,-2.3,1.2,16.0*,-0.6,-2.4
CC(C)COC(=O)N1CCCCC1c1cc(C(=O)NC(C)C)no1 (stereo not given),·,·,-3.8,-8.5,·,10.4,·,·
CSc1nc(N)n2nccc2n1,·,·,4.7,-2.9,·,-2.8,·,·
COc1ccc(-c2sc3ccccc3c2-c2cc(OC)ccc2C=O)cc1,·,·,7.0,-8.7,·,-4.6,·,·
Cc1ccccc1OCC(=O)OCC(=O)NC1CCCC(C)C1C (stereo not given),-0.3,·,-3.7,0.0,4.7,4.0,·,·
CCc1ccc(C2NC(=S)NC3=C2C(=O)N(c2ccccc2OC)C(c2ccc(CC)cc2)N3)cc1 (stereo not given),-58.1,-6.5,14.7,2.5,7.3,37.4*,-0.4,6.2
O=C(CCN1CCN(c2ccccc2)CC1)N/N=C/c1ccccc1OC(F)F,-3.6,-6.2,10.8,-9.9,2.0,17.3*,-0.2,49.7*
Cn1c(N)c(N2CCCCC2)c(=O)n(CC(=O)Nc2cccc(C#N)c2)c1=O,16.6,·,-0.3,-7.9,-5.2,20.0*,-0.7,-4.8
CCCCn1nc(C(=O)NC2CCCCC2)c2ccccc2c1=O,-11.9,·,5.8,-13.1,-1.6,-0.3,·,·
O=C(Nc1ccn(CCCN2CCN(c3ncccn3)CC2)c(=O)n1)OCc1ccccc1,-15.7,·,3.6,0.1,3.1,25.2*,-0.5,28.9*
CN(C)S(=O)(=O)c1ccc(NC(=O)CN2CCN(c3ccccn3)CC2)cc1,-3.6,·,-7.6,-13.5,-1.2,10.9,·,·
CC1(C(=O)NCC2CC2)Cc2c(-c3cccc(C(N)=O)c3)ccnc2O1 (stereo not given),·,·,6.8,3.3,·,14.4*,-0.5,-1.3
Cc1nc2ccccc2c(=O)n1-c1ccc(NS(=O)(=O)c2ccccc2)cc1,8.9,·,-5.0,1.3,0.1,14.9*,-0.5,-1.9
O=C(CN1C(=O)c2ccccc2S1(=O)=O)Nc1ccccc1C(=O)NCc1ccco1,-11.0,-15.3,-7.8,6.4,-2.5,5.3,·,·
COc1ccc(NC(=O)c2ccc(CN3CCN(c4ccccc4)CC3)cc2)cc1,-0.1,-5.9,3.3,1.1,3.7,5.4,·,·
Cc1cc(NC(=O)C2(C)CCN2C(C)C)c2ccccc2n1 (stereo not given),·,·,2.2,-2.1,·,-3.2,·,·
CC(=O)c1ccc(NC(=O)CN2CCC(NC(=O)c3ccccc3C)CC2)cc1,21.5,·,2.4,-10.3,-12.4,22.6*,0.3,2.0
COc1ccccc1NC(=O)CN1CCN(c2ccccn2)CC1,5.6,-6.7,5.3,0.8,-6.6,16.1*,-0.4,37.1*
O=C(Nc1ccccc1F)c1ccc(CN2CCN(c3ccccc3)CC2)cc1,8.0,·,-1.7,-1.4,3.6,20.5*,0.8*,95.3*
CNc1ccc(C(=O)c2ccccc2C(=O)O)cc1[N+](=O)[O-],23.6,-14.9,6.3,-3.3,8.2,19.2*,-0.7,-2.7
CC(=O)Nc1cccc(-c2ccnc3c2CC(C)(C(=O)Nc2ccc(Cl)cc2)O3)c1 (stereo not given),·,·,6.9,13.7,·,-1.5,·,·
COc1ccc(N2CCN(Cc3cc(=O)oc4cc(C)c(Cl)cc34)CC2)cc1,-21.3,5.8,-0.2,4.3,-4.8,8.3,·,·
CSCCC(NC(=O)OCc1ccccc1)NC(=O)OCc1ccccc1,·,·,-0.8,1.6,·,3.9,·,·
